Measurements taken from the supplement of paper PMC3616981.
± gives the standard deviation of the averaged measurements.

Compound: CC(C)c1cccc(C(C)C)c1N1C(=O)c2ccc(O)cc2C1=O
Assay: BioMAP readout fold decrease vs vehicle (vehicle/treated); higher = stronger decrease of the readout vs vehicle (values <1 mean increase)
Method: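 BioSeek BioMAP human primary cell (co-)culture systems (3C, 4H, LPS, SAg, BE3C, CASM3C, hDFCGF, KF3CT) treated with 5HPP-33 at 1.48, 4.44, 13.3 and 40 µM. Read-outs are protein levels by ELISA, proliferation and SRB total protein. Duplicate rows per assay are averaged as replicates. Tested in ToxCast Phase II for this study; exposure time not stated.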
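Note: Co-cultures of keratinocytes, bronchial epithelial and smooth muscle cells, fibroblasts, HUVECs and PBMCs under stimuli like LPS, TNF-α, IFN-γ, IL-1β, TGF-β or EGF, SRB reflecting cytotoxicity.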

| Target | BioMAP readout fold decrease (1.48 µM) | BioMAP readout fold decrease (4.44 µM) | BioMAP readout fold decrease (13.3 µM) | BioMAP readout fold decrease (40 µM) |
| --- | --- | --- | --- | --- |
| SAg_Proliferation | 1.22 ± 0.15 | 1.7 ± 0.1 | 1.76 ± 0.053 | 10.3 ± 0.41 |
| 3C_SRB | 0.983 ± 0.018 | 1.13 ± 0.012 | 1.46 ± 0.018 | 2.09 ± 0.16 |
| 3C_Eselectin | 1.04 ± 0.051 | 1.056 ± 0.0015 | 0.99 ± 0.023 | 1.39 ± 0.034 |
| BE3C_IP10 | 1.1 ± 0.12 | 1.15 ± 0.0028 | 1.65 ± 0.029 | 3.38 ± 0.11 |
| 3C_TissueFactor | 0.903 ± 0.018 | 0.906 ± 0.021 | 0.943 ± 0.014 | 1.43 ± 0.2 |
| hDFCGF_CollagenIII | 1.123 ± 0.0039 | 1.19 ± 0.025 | 1.04 ± 0.012 | 1.49 ± 0.13 |
| hDFCGF_MIG | 1.01 ± 0.012 | 1.01 ± 0.0026 | 1.02 ± 0.027 | 1.42 ± 0.031 |
| 3C_ICAM1 | 1.05 ± 0.025 | 1.05 ± 0.019 | 1.02 ± 0.013 | 1.08 ± 0.087 |
| BE3C_PAI1 | 1.18 ± 0.056 | 1.236 ± 0.012 | 1.5 ± 0.03 | 1.91 ± 0.13 |
| hDFCGF_IL8 | 1.03 ± 0.018 | 0.964 ± 0.017 | 0.8858 ± 0.0045 | 0.9866 ± 0.0065 |
